Inhibition data for 32 molecules are collected here from ChEMBL document CHEMBL1961873, “Compounds: GSK PKIS; Assays: Nanosyn kinase panel” (2012).
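Further: value reported is the mean inhibition of FMS.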

For this experiment, the target named is Macrophage colony-stimulating factor 1 receptor (Homo sapiens) (UniProt P07333). As to conditions: at 0.1 µM.
Chain of Macrophage colony-stimulating factor 1 receptor (Homo sapiens) (P07333 whole entry): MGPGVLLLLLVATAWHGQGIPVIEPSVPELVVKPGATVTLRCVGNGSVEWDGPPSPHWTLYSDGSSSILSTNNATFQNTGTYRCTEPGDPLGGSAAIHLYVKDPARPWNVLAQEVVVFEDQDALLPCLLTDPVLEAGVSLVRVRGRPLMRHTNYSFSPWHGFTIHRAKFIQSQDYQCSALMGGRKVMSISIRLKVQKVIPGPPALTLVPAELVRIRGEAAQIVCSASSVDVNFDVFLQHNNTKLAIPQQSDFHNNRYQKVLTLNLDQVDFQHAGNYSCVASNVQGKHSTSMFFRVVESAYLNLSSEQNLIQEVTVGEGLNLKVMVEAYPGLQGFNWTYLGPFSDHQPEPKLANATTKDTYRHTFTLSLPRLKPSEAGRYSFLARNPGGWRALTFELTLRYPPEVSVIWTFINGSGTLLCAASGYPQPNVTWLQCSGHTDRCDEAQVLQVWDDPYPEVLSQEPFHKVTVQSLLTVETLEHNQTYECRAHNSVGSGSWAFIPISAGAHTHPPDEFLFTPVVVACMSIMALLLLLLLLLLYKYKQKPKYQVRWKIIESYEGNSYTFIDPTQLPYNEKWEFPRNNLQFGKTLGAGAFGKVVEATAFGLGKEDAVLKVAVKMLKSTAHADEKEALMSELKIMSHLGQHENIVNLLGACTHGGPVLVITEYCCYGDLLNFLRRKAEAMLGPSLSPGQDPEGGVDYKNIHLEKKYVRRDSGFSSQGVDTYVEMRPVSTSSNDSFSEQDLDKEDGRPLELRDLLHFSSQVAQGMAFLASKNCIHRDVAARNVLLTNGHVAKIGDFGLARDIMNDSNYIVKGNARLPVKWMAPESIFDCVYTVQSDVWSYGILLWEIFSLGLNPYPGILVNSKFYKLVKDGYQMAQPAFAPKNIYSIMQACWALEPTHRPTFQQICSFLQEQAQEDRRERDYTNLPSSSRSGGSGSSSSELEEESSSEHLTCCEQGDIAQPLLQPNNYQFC
In the case of `Fc1ccc(-c2c(-c3ccncc3)nc3n2CCS3)cc1`, the inhibition worked out at 1.54%.

Turning to `C/C(Nc1ccc(S(N)(=O)=O)cc1)=C1/C(=O)Nc2ccccc21`, the inhibition amounted to 12.1%.

In the case of `C[C@@H](Oc1cc(-n2cnc3ccc(OC4CCN(C)CC4)cc32)sc1C(N)=O)c1ccccc1Cl`, the inhibition was determined as 3.34%.

In the case of `CCS(=O)(=O)c1ccc(OC)c(Nc2ncc(-c3ccccc3Cl)o2)c1`, the inhibition came out at 9.53%.

As for `COc1cc(N2CCN(C(C)C)CC2)ccc1Nc1nc(Nc2ccc(F)cc2C(=O)NC[C@@H](O)CO)c2cc[nH]c2n1`, the inhibition came out at 1.22%.

On to `Cc1nnc(-c2ccc(C)c(-c3ccc(C(=O)NCc4ccc(Cl)cc4)cc3)c2)o1`, for which the inhibition was 2.43%.

As for `COc1ccc2ncn(-c3cc(O[C@H](C)c4ccccc4Cl)c(C(N)=O)s3)c2c1`, the inhibition came out at 3.05%.

Take `COc1cc(Nc2ncc3c(C)nc(-c4cccc(Oc5ccccc5)c4)n3n2)cc(OC)c1OC`: the inhibition came out at 1.83%.

Turning to `CN(C)CCCNc1nccc(-c2c(-c3ccc(F)cc3)nn3cc(C(F)(F)F)ccc23)n1`, the inhibition stood at 2.1%.

As to `CS(=O)(=O)CCNCc1ccc(-c2ccc3ncnc(Nc4ccc(OCc5ccccc5)c(Br)c4)c3c2)o1`, the inhibition is -1.9%.

On to `COc1cc2ncn(-c3cc(OCCc4ccccc4)c(C(N)=O)s3)c2cc1OC`, for which the inhibition is -0.81%.

On to `O=C(NCC1CC1)c1ccc(-c2cccc(C(=O)NC3CC3)c2)cc1`, for which the inhibition stood at 1.67%.

For `CN1CCN(CCCNc2nc3ccc(Oc4ccc(NC(=O)Nc5cc(C(F)(F)F)ccc5F)cc4)cc3[nH]2)CC1`, the inhibition was 3.57%.

As to `CN(C)c1ccc2c(c1)/C(=C/Nc1ccc(S(N)(=O)=O)cc1)C(=O)N2`, the inhibition turned out to be 4.82%.

Consider `Clc1ccc(CNc2nccc(-c3cnn4ncccc34)n2)cc1`, for which the inhibition is 1.45%.

On to `COc1cccc(-n2cnc3c(N/N=C/c4ccncc4)ncnc32)c1`, for which the inhibition was found to be 4.43%.

Take `c1ccc(-c2n[nH]cc2-c2ccnc(-c3ccc(OCCN4CCOCC4)cc3)c2)nc1`: the inhibition worked out at 2.4%.

On to `COc1cc2ncn(-c3cc(OCc4cccs4)c(C(N)=O)s3)c2cc1OC`, for which the inhibition turned out to be 1.28%.

On to `CNC(=O)c1cncc(/C=C/c2c(C)cccc2C)c1`, for which the inhibition came to 12%.

Take `COc1cc(C)c(N(C)C(=O)CN(C)C)cc1Nc1nc(Nc2cccc(F)c2C(N)=O)c2cc[nH]c2n1`: the inhibition was -0.28%.

As to `C#Cc1cccc(Nc2ncnc3ccc(OCCCCNCCS(C)(=O)=O)cc23)c1`, the inhibition is 4.11%.

Consider `COC(=O)Nc1nc2ccc(Sc3ccc(NC(=O)Nc4cc(C(F)(F)F)ccc4F)cc3)cc2[nH]1`, for which the inhibition stood at 0.81%.

On to `CCc1nccc2c1nc(-c1nonc1N)n2CC`, for which the inhibition is -0.59%.

In the case of `COc1cc(Nc2ncc3c(C)nc(-c4cccc(C(F)(F)F)c4)n3n2)cc(OC)c1OC`, the inhibition came out at 32.9%.

For `O=C1Nc2ccc(I)cc2C1=Cc1cc(Br)c(O)c(Br)c1`, the inhibition was 4.92%.

On to `COc1cc2ncn(-c3cc(OCc4ccccc4C(F)(F)F)c(C(C)=O)s3)c2cc1OC`, for which the inhibition came out at 0.38%.

Consider `O=C(Nc1ccc(Oc2ccc3[nH]c(NC(=O)c4ccccc4)nc3c2)cc1)Nc1cc(C(F)(F)F)ccc1F`, for which the inhibition came to 4.75%.

In the case of `Fc1ccc(-c2ncn(CCCN3CCOCC3)c2-c2ccncc2)cc1`, the inhibition was found to be 0.18%.

For the molecule `CCS(=O)(=O)c1ccc(OC)c(Nc2ncc(-c3cccc(-c4ccccc4F)c3)o2)c1`, the inhibition is 4.55%.

As to `Fc1ccc(-c2nc3n(c2-c2ccncc2)CCS3)cc1`, the inhibition is 0.95%.

On to `C[C@@H](Oc1cc(-n2cnc3ccc(OCC4CCN(C)CC4)cc32)sc1C(N)=O)c1ccccc1Cl`, for which the inhibition came out at 4.53%.

On to `FC(F)(F)c1cccc(Nc2nccc(-c3cnn4nc(-c5ccccc5)ccc34)n2)c1`, for which the inhibition is -2.73%.

For orientation: inhibition means the relative decrease from the control value, in per cent.
